Reference: PubChem BioAssay
Active and inactive are the calls of the source.

Tests used:
[1] = compounds binding Alexa647 anti-His antibody – biochemical, small-molecule microarray, 635 nm fluorescence, artefact control for SMM control protein annotation, primary screen (AID 1128); conditions: higher = more signal;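 also: score merges feature fluorescence with signal-to-noise for each printed compound spot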
[2] = test system: Human papillomavirus type 1a E7 protein (residues 1-88); assay: HPV1a E7 small-molecule binders, primary screen, biochemical, small-molecule microarray, residues 1-88, 635 nm (AID 1129); conditions: small-molecule microarray binding, fluorescence 635 nm; higher = more signal
[3] = biological target: Focal adhesion kinase 1 (Homo sapiens) (UniProt Q05397); assay: PTK2 protein binding on printed compound slides – biochemical, small-molecule microarray, 635/667 nm fluorescence, BSA, DTT, primary screen (AID 1130); conditions: 635 nm fluorescence, higher = more signal;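 also: composite of spot emission at 667 nm and signal to noise over triplicate slides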
[4] = test system: Fibrinogen (Alexa647-labelled); assay: Alexa647-fibrinogen binding to printed small molecules – biochemical, small-molecule microarray, 635/667 nm fluorescence, artefact control for SMM control-protein annotation, profiling panel (AID 1131); conditions: fibrinogen-A647 binding fluorescence, higher = more signal;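 also: z-score merges 667 nm fluorescence with per-spot signal-to-noise over triplicate slides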
[5] = biological target: Follistatin (Homo sapiens) (UniProt P19883); assay: FST protein binding to printed compounds – biochemical, small-molecule microarray, 635/667 nm fluorescence, primary screen (AID 1132); conditions: 635 nm fluorescence, higher = more signal
[6] = biological target: Fibroblast growth factor 2 (Homo sapiens) (UniProt P09038); assay: basic fibroblast growth factor binding to printed compounds – biochemical, small-molecule microarray, 635/667 nm fluorescence, primary screen (AID 1133); conditions: FGF2, fluorescence 635/667, higher = more signal
[7] = JC-1 mitochondrial potential readout, lung cancer cells – cell-based, A549, JC-1 fluorescence, basal, 24 h, 100 nL, profiling panel (AID 1138); conditions: higher = more signal;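 also: A549 lung adenocarcinoma cells under basal conditions with no added stimulus; test concentration not given here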
Lefty1 = Lefty1 protein binding to printed compounds – biochemical, small-molecule microarray, 635/667 nm fluorescence, primary screen (AID 1139); conditions: fluorescence 635/667, higher = more signal
[8] = test system: wheat germ agglutinin (Triticum aestivum), Alexa647-labelled; assay: Alexa647-WGA lectin binding to printed small molecules – biochemical, small-molecule microarray, 635/667 nm fluorescence, artefact control for SMM control-protein annotation, profiling panel (AID 1140); conditions: WGA-A647 binding, 635 nm fluorescence, higher = more signal;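 also: score merges 667 nm feature emission with signal to noise over triplicate slides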
[9] = biological target: Luciferin 4-monooxygenase (Photinus pyralis) (UniProt P08659); assay: inhibition of purified Photinus pyralis luciferase – biochemical, luminescence, purified enzyme, 2006 set, primary screen (AID 1141); conditions: purified firefly luciferase, SteadyGlo luminescence, 30 min; higher = more signal, called active from +8 up or from −8 down;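 also: cell-free assay with purified firefly luciferase at 100 ng per well in PBS; test concentration not given here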
Chain of Luciferin 4-monooxygenase (Photinus pyralis) (P08659 whole entry, looked up): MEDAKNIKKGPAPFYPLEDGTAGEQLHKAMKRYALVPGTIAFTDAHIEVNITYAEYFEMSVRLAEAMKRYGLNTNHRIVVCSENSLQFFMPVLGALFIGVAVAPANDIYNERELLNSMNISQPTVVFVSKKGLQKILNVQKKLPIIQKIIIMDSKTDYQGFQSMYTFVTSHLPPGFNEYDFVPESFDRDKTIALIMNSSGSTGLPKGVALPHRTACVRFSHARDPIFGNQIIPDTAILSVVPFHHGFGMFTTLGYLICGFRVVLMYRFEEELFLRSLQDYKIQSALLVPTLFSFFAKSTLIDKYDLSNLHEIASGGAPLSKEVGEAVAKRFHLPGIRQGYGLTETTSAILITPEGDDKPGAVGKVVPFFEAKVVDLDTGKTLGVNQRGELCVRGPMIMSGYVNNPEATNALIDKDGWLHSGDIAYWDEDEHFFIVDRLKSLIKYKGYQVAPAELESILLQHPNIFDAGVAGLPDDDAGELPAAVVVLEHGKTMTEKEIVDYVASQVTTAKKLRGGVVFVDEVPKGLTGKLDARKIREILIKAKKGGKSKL

Chain of Follistatin (Homo sapiens) (P19883 whole entry, looked up): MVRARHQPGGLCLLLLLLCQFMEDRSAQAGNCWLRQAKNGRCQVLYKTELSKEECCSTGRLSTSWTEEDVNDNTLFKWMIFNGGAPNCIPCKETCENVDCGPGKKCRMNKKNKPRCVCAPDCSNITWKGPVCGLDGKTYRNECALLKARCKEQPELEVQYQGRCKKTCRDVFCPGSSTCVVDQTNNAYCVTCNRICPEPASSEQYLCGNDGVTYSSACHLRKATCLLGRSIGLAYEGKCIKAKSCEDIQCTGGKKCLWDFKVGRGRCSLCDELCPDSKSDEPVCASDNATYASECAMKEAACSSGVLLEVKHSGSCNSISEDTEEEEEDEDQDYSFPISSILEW
Chain of Focal adhesion kinase 1 (Homo sapiens) (Q05397 whole entry, looked up): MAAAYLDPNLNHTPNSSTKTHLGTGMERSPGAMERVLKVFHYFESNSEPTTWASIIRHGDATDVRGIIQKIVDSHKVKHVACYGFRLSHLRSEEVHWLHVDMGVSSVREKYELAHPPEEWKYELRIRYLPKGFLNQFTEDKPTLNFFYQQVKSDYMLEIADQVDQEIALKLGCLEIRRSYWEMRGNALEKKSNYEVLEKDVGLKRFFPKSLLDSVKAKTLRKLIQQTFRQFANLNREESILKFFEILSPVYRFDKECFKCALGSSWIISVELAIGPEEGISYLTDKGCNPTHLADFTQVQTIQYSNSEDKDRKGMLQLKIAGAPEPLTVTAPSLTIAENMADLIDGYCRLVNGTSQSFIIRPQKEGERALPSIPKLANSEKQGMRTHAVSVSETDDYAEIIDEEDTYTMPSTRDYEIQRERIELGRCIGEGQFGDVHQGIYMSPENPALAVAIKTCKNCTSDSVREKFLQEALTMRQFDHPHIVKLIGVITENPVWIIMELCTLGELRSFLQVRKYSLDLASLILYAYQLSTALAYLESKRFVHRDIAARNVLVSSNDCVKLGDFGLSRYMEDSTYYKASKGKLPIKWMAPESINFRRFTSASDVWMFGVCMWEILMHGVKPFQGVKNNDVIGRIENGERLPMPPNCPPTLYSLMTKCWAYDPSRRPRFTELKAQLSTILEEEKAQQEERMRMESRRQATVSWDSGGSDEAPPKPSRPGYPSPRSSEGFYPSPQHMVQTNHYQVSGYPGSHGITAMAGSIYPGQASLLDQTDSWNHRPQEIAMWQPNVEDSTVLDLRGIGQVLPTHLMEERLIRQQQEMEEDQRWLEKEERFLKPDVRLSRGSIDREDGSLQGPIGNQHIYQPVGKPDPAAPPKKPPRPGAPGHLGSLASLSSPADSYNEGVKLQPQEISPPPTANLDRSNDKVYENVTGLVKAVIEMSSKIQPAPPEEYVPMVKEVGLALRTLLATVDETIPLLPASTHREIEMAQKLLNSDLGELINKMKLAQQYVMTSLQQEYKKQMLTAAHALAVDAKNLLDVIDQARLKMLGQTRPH
Chain of Fibroblast growth factor 2 (Homo sapiens) (P09038 whole entry, looked up): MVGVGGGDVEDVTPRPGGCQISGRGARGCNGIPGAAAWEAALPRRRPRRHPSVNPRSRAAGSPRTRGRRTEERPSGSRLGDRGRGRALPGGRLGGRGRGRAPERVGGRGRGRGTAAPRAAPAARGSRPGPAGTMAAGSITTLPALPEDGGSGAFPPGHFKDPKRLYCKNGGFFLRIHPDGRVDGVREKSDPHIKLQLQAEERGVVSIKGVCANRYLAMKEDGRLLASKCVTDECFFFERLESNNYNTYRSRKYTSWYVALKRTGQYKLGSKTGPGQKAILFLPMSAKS

Row | SMILES | composite z-score [1] | composite z-score [2] | composite z-score [3] | composite z-score [4] | composite z-score [5] | composite z-score [6] | z-score [7] | composite z-score (Lefty1) | composite z-score [8] | z-score [9]
1 | COC(=O)[C@@]1(Cc2ccccc2)[C@H]2c3cc(C(=O)N4CCCC4)n(Cc4ccsc4Br)c3C[C@H]2CN1C(=O)c1ccccc1 | 1.6 | 1.23 | 0.619 | 0.789 | 0.647 | -0.282 | 1.88 | -0.524 | 1.25 | 1.79 (inactive)
2 | CC=CC(O)C1C=CC2C(=O)N(C)C(=O)C2N1N1CCCCC1 (stereo not given) | 0.523 | 1.19 | 0.518 | 0.714 | 1.08 | -0.0299 | -0.138 | 0.446 | 0.864 | -0.451 (inactive)
3 | C=C(CCCC)C(=O)CC[C@@H](OC(=O)c1ccccc1-c1ccccc1C(=O)O)c1cccc(OCCO)c1 | -0.0724 | 0.53 | 0.113 | 0.834 | 1.43 | 1.56 | 0.317 | 1.68 | -0.0168 | -2.33 (inactive)
4 | O=c1cccc(-c2ccc(C(F)(F)F)cc2)o1 | 0.728 | -0.955 | -0.136 | -1.1 | -0.398 | -0.41 | 0.77 | -1.03 | -0.399 | 0.854 (inactive)
5 | Cc1ccc(S[C@]2(C(=O)NC3CC3)CC(=O)N(Cc3ccccc3Cl)[C@@H]2c2ccc(CO)cc2I)cc1 | 2.99 | 1.05 | 1.31 | 0.811 | 1.45 | 1.67 | 0.677 | 0.101 | 0.277 | 0.352 (inactive)
6 | COC(=O)[C@@]1(Cc2ccc(F)cc2)[C@H]2c3cc(C(=O)N4CCCC4)n(CCF)c3C[C@H]2CN1C(=O)c1ccccc1 | 2.82 | 1.2 | 1.67 | 0.642 | 0.088 | -0.299 | 0.0101 | -0.427 | 1.4 | 0.125 (inactive)
7 | CC(C)N1CC=CC23O[C@@H]4C=CCOC(=O)[C@@H]4[C@H]2C(=O)N(C(C)CO)[C@@H]3C1=O (stereo not given in full) | -0.221 | -0.915 | -0.202 | -0.179 | -0.901 | -0.678 | -0.374 | -0.941 | -0.158 | 0.169 (inactive)
8 | COC(=O)[C@]1(CCS(=O)(=O)c2ccccc2)N=C(c2ccc(OCCCO)cc2)O[C@@H]1c1ccccc1CN=[N+]=[N-] | 1.15 | 1.23 | 1.34 | 0.954 | 1.35 | 0.807 | 0.332 | 0.293 | 0.528 | -0.587 (inactive)
9 | CCOC(=O)C1=CC[C@@H](c2cc(Cl)ccc2Cl)N(S(=O)(=O)c2ccc(C)cc2)[C@H]1c1ccc(OC)cc1 | -0.128 | -0.199 | 0.262 | -1.17 | 0.258 | -0.413 | 0.581 | -0.526 | 0.0203 | 0.953 (inactive)
10 | COC(=O)[C@@]1(Cc2ccccc2)[C@H]2c3cc(C(=O)N4CCCC4)n(C[C@H](O)CO)c3C[C@H]2CN1C(=O)c1ccccc1 | 1.39 | 0.926 | 1.62 | -0.455 | -0.326 | -0.978 | 0.577 | -0.554 | 1.18 | 1.22 (inactive)
11 | C=CCN1C(=O)[C@@]2(CCC(=O)OC(C)(C)C)N=C(c3ccc(OCCCO)cc3)O[C@H]2c2ccccc21 | 2.33 | 0.909 | 1.54 | 0.652 | 1.23 | 0.898 | -0.758 | 0.319 | 0.525 | -4.58 (inactive)
12 | COC(=O)[C@H](Cc1ccccc1)N1CC(/C=C/C2CC2)=C[C@@H]1[C@@H](O)Cc1ccccc1 | 0.303 | 1.14 | 0.28 | 0.971 | 0.958 | 0.418 | 0.33 | 1.26 | 0.982 | -0.186 (inactive)
13 | COC(=O)c1c(CC[C@@H](CO)NC(=O)N[C@H](Cn2cc(-c3ccccc3C)nn2)C(C)C)oc(C(C)=O)c1C(=O)OC | 0.0233 | -0.0523 | 0.14 | 0.335 | -0.505 | -0.37 | -0.704 | -0.0683 | 0.567 | 0.379 (inactive)
14 | C=C(/C(=C/C[C@@H](OC(=O)c1ccncc1)c1ccccc1OCCO)c1cc(C(=O)OC)ccc1OC)C(C)C | 0.0652 | 1.2 | 0.378 | -0.325 | 0.64 | 0.806 | 3.35 | 0.782 | 0.986 | -1.47 (inactive)
15 | O=C1OCC=C[C@H]2OC34C=CCN(c5ccc(Cl)cc5)C(=O)[C@H]3N(CCCCCO)C(=O)[C@@H]4[C@@H]12 (stereo not given in full) | 3.93 | -0.434 | 0.0336 | -0.825 | -1.03 | -0.994 | 0.731 | -1.52 | -0.519 | -0.232 (inactive)
16 | CCCc1cccc(=O)o1 | 0.439 | 0.799 | 0.106 | 0.915 | 0.793 | 0.223 | 0.352 | 0.614 | 0.782 | 2.08 (inactive)
17 | CC(C)C(=C=CC[C@H](O)c1ccc(OCCO)cc1)C[C@H](O)c1cc(Cl)cc(Cl)c1O | 2.46 | 1.09 | -0.0133 | 0.134 | 0.996 | 1.09 | 1.78 | 1.22 | 0.539 | -1.78 (inactive)

Row | SMILES | composite z-score [1] | composite z-score [2] | composite z-score [3] | composite z-score [4] | composite z-score [5] | composite z-score [6] | z-score [7] | composite z-score (Lefty1) | composite z-score [8] | z-score [9]
18 | C=CCOC(=O)[C@@H]1[C@H]2C(=O)O[C@H](c3ccccc3)[C@H](c3ccccc3)N2[C@H](c2ccc(OCCOC(=O)[C@H]3C[C@H]4C(=O)N[C@@H](CC(C)C)C(=O)N4[C@H]3c3ccc(O)cc3)cc2)[C@@]12C(=O)Nc1ccc(I)cc12 | 2.17 | 1.19 | 0.538 | 0.623 | 1.5 | 1.87 | -0.176 | 1.52 | 0.747 | -0.646 (inactive)
19 | CCCN1C(=O)[C@]2(Cc3ccccc3)N=C(c3ccc(OCCCO)cc3)O[C@@H]2c2ccccc21 | 1.9 | 1.22 | 0.0605 | 0.962 | 1.46 | 1.63 | 1.44 | 0.951 | 0.751 | -4.12 (inactive)
20 | COc1cc2c(cc1OC)CN(C(=O)[C@@H]1[C@H]3C(=O)O[C@H](c4ccccc4)[C@H](c4ccccc4)N3[C@H](c3ccccc3OCCO)[C@@]13C(=O)Nc1ccc(C#CC4(O)CCCCCC4)cc13)CC2 | 1.57 | 1.17 | -0.0242 | 0.787 | 0.954 | 0.513 | -0.825 | 0.895 | 0.9 | -0.877 (inactive)
21 | C=CCC(OC(C)=O)[C@@H]1[C@@H](N(Cc2cc3ccccc3o2)C(=O)Cc2ccc(F)cc2)c2cc(OCCCO)ccc2N1C(=O)c1ccc2ccccc2n1 (stereo not given in full) | 0.055 | -0.694 | 0.0919 | 0.271 | 0.147 | -0.0144 | 0.728 | -0.189 | 0.0937 | -0.997 (inactive)
22 | CC(C)C(=C=CC[C@@H](O)c1ccccc1OCCO)C[C@@H](O)COCc1ccccc1 | -0.0424 | 0.42 | -0.0011 | 0.807 | 1.28 | 1.45 | 1.88 | 0.435 | 0.288 | -2.5 (inactive)
23 | CO[C@H]1O[C@H](CO)[C@@H](OC(=O)Nc2ccc(Oc3ccccc3)cc2)[C@H](OC(=O)Nc2ccccc2-c2ccccc2)[C@@H]1OC(=O)Nc1ccccc1-c1ccccc1 | 0.818 | 1.07 | 0.263 | 0.964 | 0.595 | 0.295 | -0.426 | 0.841 | 0.773 | -0.69 (inactive)
24 | Cc1ccc(S[C@]2(C(=O)NCC(C)C)CC(=O)N(Cc3ccccc3Cl)[C@@H]2c2ccc(CO)cc2I)cc1 | 0.231 | 0.132 | -0.47 | 0.137 | -0.142 | -0.131 | -0.204 | -0.7 | 0.231 | 0.272 (inactive)
25 | COCC(=C=CC[C@H](O)c1ccc(OCCO)cc1)C[C@H](O)COCc1ccccc1 | 1.35 | 0.887 | 0.453 | 0.31 | 1.21 | 0.372 | 0.743 | 0.722 | 0.624 | -0.627 (inactive)
26 | COc1ccc([Si](C)(C)[C@@H]2[C@@H](CCn3cc([C@H](O)c4ccccc4)nn3)O[C@]3(C(=O)N(Cc4ccc(N5CCOC5=O)cc4)c4ccccc43)[C@H]2C)cc1 | 0.551 | 1.06 | -0.0646 | 0.851 | 1.07 | 1.04 | 0.708 | 1.14 | 0.616 | 0.82 (inactive)
27 | CCOC(=O)C[C@H]1[C@H](OC(=O)Cc2ccc3c(c2)OCO3)[C@@H](NC(=O)Cc2ccc(OC)cc2)c2cc(OCCCO)ccc2N1C(=O)c1ccccc1 | 0.0506 | 0.814 | 0.668 | 0.511 | 0.41 | 0.251 | 1.57 | 0.389 | 0.956 | -0.566 (inactive)
28 | C[C@]1(C(=O)NCCN2CCOCC2)c2ccccc2C(=O)N(Cc2ccc(OC(F)(F)F)cc2)[C@H]1c1ccc(CO)cc1 | 2.24 | 0.634 | -0.108 | 0.915 | 0.536 | -0.38 | 1.68 | -0.355 | 0.55 | -0.0852 (inactive)
29 | C[C@H]1C2=C3C(CC[C@H]4C(OCc5ccc(F)cc5C(F)(F)F)OC[C@](C)([C@@H]34)N(C(=O)OC(C)(C)C)C2)C(CO)C1CO (stereo not given in full) | 0.0803 | 1.12 | 0.882 | 0.944 | 0.578 | -1.89 | 1.31 | -0.781 | 0.608 | 0.608 (inactive)
30 | COC1(C)CN(Cc2ccccc2Br)[C@H](/C=C/c2ccccc2)[C@H](Cc2ccccc2)O1 (stereo not given in full) | 0.258 | -0.561 | 0.106 | -0.291 | -0.598 | -0.375 | 0.267 | 0.0787 | 0.0565 | -0.238 (inactive)
31 | C=C1C2CC3C(=C4C(CO[C@@H]4[C@H]4CCCN4S(=O)(=O)c4ccccc4[N+](=O)[O-])C4C(=O)N(C)C(=O)C34)CC2C(=O)N1C (stereo not given in full) | -0.382 | 0.128 | 0.0722 | 0.412 | 0.482 | 0.425 | 0.225 | 0.218 | 0.337 | 0.101 (inactive)
32 | C=C(COC)/C(=C/C[C@@H](OC(=O)c1ccncc1)c1ccc(OCCO)cc1)c1cnc2ccccc2c1 | 0.866 | 1.13 | 0.0089 | 0.94 | 1.46 | 1.74 | 0.703 | 1.49 | 0.798 | -2.4 (inactive)
33 | C=C(C(=O)CC[C@H](OC(=O)c1cccnc1)c1ccc(CO)o1)C(C)C | -0.109 | 1.09 | -0.22 | 0.88 | 0.886 | 0.962 | -0.559 | 1.04 | 0.884 | -1.55 (inactive)
